The values that follow come from PubChem BioAssay AID2685 (National Center for Advancing Translational Sciences (NCATS), 2010).

The whole screen tested about 320,000 compounds, of which about 2,100 (0.66%) were called active. Another 53% or so got no clear call; they are omitted. Calls follow the shape of the dose curve; as a rule, active = well fitted inhibition curve with a large enough effect in the signal ratio, with a control signal flat (not every such curve was filed as active); inconclusive = small, poorly fitted or top-dose-only effect, or effect the other way, or a change in a side signal; inactive = flat fitted curve, though single readings scatter; the % refers to the signal ratio. This excerpt belongs to a sample that is enriched for actives.
Potency is read from the fitted curve at half-maximal effect.

The experiment can be described thus: qHTS Assay for Lipid Storage Modulators in Drosophila S3 Cells.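 As to cell number change: cells counted by Cell Tracker Red CMTPX staining in the red channel.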 As to lipid storage change, negative = inhibition: % is scaled to controls: 0 for no effect and ±100 for the full control effect. As to conditions: BODIPY lipid droplet fluorescence, 18-24 h, cells fed with added oleic acid; cell number change: measured here: cell count max response; series mostly up to 46.1 µM; lipid storage change, negative = inhibition: at the top concentration. The text has this: NIH Molecular Libraries Probe Production Centers Network [MLPCN] NIH Chemical Genomics Center [NCGC] MLPCN Grant: 1 R03 MH085686-01 Assay Submitter (PI): Beller, Mathias; Max-Planck-Institut fur Biophysikalische Chemie NCGC Assay Overview: Storing lipids as a reservoir for energy or the anabolism of elementary metabolites is a common feature of probably all cells and is conserved from bacteria to humans. The universal cellular lipid storage organelle is the so-called lipid storage droplet (LD). Although ubiquitous, LDs share a simple structure composed of a hydrophobic core that harbors the storage lipids, which is shielded by a droplet-specific phospholipid monolayer to which proteins are attached. The current model of LD biogenesis involves an incorporation of the lipid core into the membrane leaflets of the endoplasmic reticulum (ER) followed by a subsequent budding-like maturation of a LD, which ultimately pinches off. Once released, LD volume can increase by localized lipogenesis or fusion of existing droplet. Storage lipids are re-mobilized enzymatically by lipase activity. Lipase regulation in the adipocyte is heavily studied and involves multiple components including catecholamine signaling, the LD-associated proteins Perilipin and comparative gene identification (CGI-58) and at least two lipases named hormone sensitive lipase (HSL) and adipocyte triglyceride lipase (ATGL). LD regulation outside of the adipocyte is poorly understood and only few components are known. However, there is an urgent need to learn more about ectopic fat depots as mislocalized storage of lipids, for example in the liver or muscle, is an eminent health problem associated with insulin resistance or the metabolic syndrome. We developed a laser-scanning cytometer assay to enable 1,536-well screening and combined the results of the small molecules screen with an RNAi database based on lipid storage.
Triacsin C (Sigma-Aldrich T-4540), an inhibitor of long-chain fatty acyl CoA synthetase that blocks synthesis of triglycerides, was used as a positive control for lipid under-storage. A total of 23 nL of compound solution of different concentrations were transferred to the assay plates using a Kalypsys pin tool equipped with a 1,536-pin array containing 10-nL slotted pins (FP1S10, 0.457-mm diameter, 50.8 mm long; V&P Scientific). One microliter of oleic acid (400 uM) was added, and the plate was lidded with stainless steel rubber gasket lined lids containing pinholes. […] Fluorescence was detected by excitation of the fluorophores with a 488-nm laser on an Acumen Explorer (TTP Lab Tech). The total intensity in channel 2 (500-530 nm) reflected lipid droplet accumulation. Cells were detected using channel 3 (575-640 nm) with 5-um width and 100-um depth filters. The ratio of the number of objects in PMT channel 2 over the number of objects in PMT channel 3 was also calculated. Percent activity was computed relative to an internal control (100% inhibited lipid droplet deposition due to the presence of 20 uM Triacsin C), which was added to 32 wells/plate.
For the molecule `COC(=O)C1=C(c2ccc3ccccc3c2)C[C@@H]2CC[C@H]1N2C(=O)NC1Cc2ccccc2C1`, the “lipid storage change, negative = inhibition” value was 11.9% (inactive) and the cell number change is -10.8%.
With `O=c1c2ccccc2nc(/C=C/c2ccccn2)n1-c1ccccc1`, the molecule was called inactive and the cell number change is 5.25%.
Consider `Cc1ccc2c(c1)C1CN(C)CCC1N2C(=O)c1cccnc1Cl` (stereo not drawn), for which the “lipid storage change, negative = inhibition” value was 7.31% (inactive) and the cell number change was determined as -4.72%.
As for `COc1ccc(-n2c(O)c(C(C)=NCCN3CCNCC3)c(=O)[nH]c2=O)cc1`, the “lipid storage change, negative = inhibition” value is -10.9% (inactive) and the cell number change came out at -2.05%.
In the case of `CCN(CC)c1nc2c(C)cccn2c(=O)c1C=C1C(=O)NC(=O)NC1=O`, the “lipid storage change, negative = inhibition” value is 2.13% (inactive) and the cell number change is 3.76%.
Take `CN(C(=O)CNC(=O)OCc1ccccc1)c1ccc(Br)cc1C(=O)c1ccccc1Cl`: the “lipid storage change, negative = inhibition” value is 17.8% (inactive) and the cell number change is 9.34%.
For the molecule `OC(c1ccccc1)(c1ccccc1)C1CCNCC1`, the Potency was 25.9 µM (active).
Regarding `CCCNS(=O)(=O)c1ccc(OCC(=O)N2CCN(Cc3ccc4c(c3)OCO4)CC2)c(C)c1`, the “lipid storage change, negative = inhibition” value is -21.8% (inactive) and the cell number change amounted to -6.04%.
Taken in the same sequence, the figures for `COc1ccc(Oc2c(C)oc3cc(OC(=O)N(C)C)ccc3c2=O)cc1` were 3.93% (inactive) and 27.6%.
`CCOC(=O)c1ccc(N=C(c2ccccc2)c2c(O)n(C)c(=O)n(C)c2=O)cc1`: the “lipid storage change, negative = inhibition” value was -0.0351% (inactive) and the cell number change was determined as 1.32%.
In the case of `COc1ccc(C(=O)NC(=S)N2C[C@H]3C[C@H](C2)c2cccc(=O)n2C3)cc1`, the “lipid storage change, negative = inhibition” value was 14.6% (inactive) and the cell number change was determined as 23%.
Taken in the same sequence, the figures for `Cc1nc2ccccc2c(=O)n1-c1ccc(Cl)c(Cl)c1` were 5.88% (inactive) and 8.67%.
The matching figures for `O=C(Nc1ccc(Cl)cc1C(=O)c1ccccc1)c1ccco1`: 1.66% (inactive) and 16.6%.
In the case of `CCOC(=O)c1c(C=O)c2ccccc2n1Cc1ccccc1`, the “lipid storage change, negative = inhibition” value was 17.4% (inactive) and the cell number change is 3.55%.
With `COc1cccc(CNC2CN3CCC2CC3)c1OC` (stereo not drawn), the Potency is 29.1 µM (active) and the cell number change came out at -7.47%.
Turning to `COC(=O)C1=C(c2ccccc2OCc2ccccc2)C[C@@H]2CC[C@H]1N2C(=O)NCc1ccc(OC)cc1`, the “lipid storage change, negative = inhibition” value was -5.69% (inactive) and the cell number change is -4.45%.
Regarding `C=C(COC(C)=O)CC1CC(O)[C@]2(C)OC3CC4OC5C[C@]6(C)O[C@]7(C)CCC8OC9C[C@]%10(C)OC%11C(C)=CC(=O)OC%11CC%10OC9C[C@@H](C)C8OC7CC6O[C@]5(C)C/C=C\C4OC3CC2O1` (stereo partly drawn), the “lipid storage change, negative = inhibition” value was -27.9% (inactive).
Take `Cn1c(O)c(/C=C2\C=c3ccccc3=NC2=O)c(=O)n(C)c1=O`: the “lipid storage change, negative = inhibition” value was 9.12% (inactive) and the cell number change stood at 5.41%.
Consider `CC(=O)Nc1ccccc1OC(=O)N1CCOCC1`, for which the Potency was 18.4 µM (active).
Regarding `COC(=O)C1=C(c2ccc(-c3ccccc3)c(F)c2)C[C@@H]2CC[C@H]1N2C(=O)NCCOc1ccccc1Cl`, the Potency was 14.6 µM (active) and the cell number change is -24.1%.
In the case of `O=C(Nc1ccc(Cl)c(Cl)c1)c1ccco1`, the Potency is 14.6 µM (active) and the cell number change is 4.2%.
As to `O=C(Nc1ccccc1OC(=O)N1CCCCC1)N1CCCCC1`, the “lipid storage change, negative = inhibition” value is 2.68% (inactive) and the cell number change was determined as 3.87%.
The matching figures for `COc1ccc(C(=O)C2CCCN(Cc3ccc(C)s3)C2)c(OC)c1` (stereo not drawn): -12.3% (inactive) and -6.83%.
Turning to `O=C1NC(=O)N(Cc2cccs2)C(=O)/C1=C/c1ccc(N2CCOCC2)cc1`, the “lipid storage change, negative = inhibition” value was -2.73% (inactive) and the cell number change is -3.62%.
The matching figures for `CC(=O)N(C1=NCCCS1)c1ccc(Cl)cc1`: 4.02% (inactive) and -2.46%.
The matching figures for `COc1ccc2ccc(O)c(CN3CC=C(c4ccccc4)CC3)c2c1`: -22% (inactive) and 13.7%.
On to `O=C(COc1ccc(Cl)cc1)N(c1ccccc1Cl)C1CN2CCC1CC2` (stereo not drawn), for which the “lipid storage change, negative = inhibition” value was 17.1% (inactive) and the cell number change was -2.19%.
Regarding `COc1cccc2cc(-c3cc(=O)oc4ccc(OC(=O)N(C)C)cc34)oc12`, the “lipid storage change, negative = inhibition” value is 25.5% (inactive) and the cell number change is -3.98%.
On to `CC(C)N1CCC2(CC1)NC(CO)(CO)CO2`, for which the “lipid storage change, negative = inhibition” value was 10.4% (inactive) and the cell number change is 2.89%.
For `CCCCn1c(O)c(C(C)=NCCCN(CC)CC)c(=O)[nH]c1=O`, the Potency is 23.1 µM (active) and the cell number change was -0.0737%.
As for `CCN(CC)C(=O)c1ccc(NC(=O)c2cn(-c3ccccc3)nc2-c2ccc(OC)cc2)cc1`, the Potency was 2.31 µM (active) and the cell number change is -6.07%.
For the molecule `CN1C(=O)C(Cc2cccs2)C(=O)N(C)C1=O`, the “lipid storage change, negative = inhibition” value is -6.34% (inactive) and the cell number change was 1.68%.
Turning to `CN1C(=O)/C(=C\c2ccc(N3CCCCCC3)cc2)C(=O)NC1=S`, the molecule was called inactive and the cell number change was determined as 9.11%.
`COc1ccc(C(=O)OC2C[C@H]3CC[C@H](C2)N3C)cc1OC` (stereo partly drawn): the result was inactive.
Take `CN(C)C(=O)Oc1cccc(NC(=O)c2ccccc2C(F)(F)F)c1`: the “lipid storage change, negative = inhibition” value is -14.6% (inactive) and the cell number change was -0.228%.
In the case of `CS(=O)(=O)NCc1nnc2n1-c1ccc(Cl)cc1C(c1ccccc1)=NC2`, the “lipid storage change, negative = inhibition” value was 4.56% (inactive) and the cell number change was found to be 13.6%.
The matching figures for `CCOP(=O)(OCC)C(NC(=O)c1ccccc1)=C(Cl)Cl`: 0.618% (inactive) and 12%.
Regarding `Cc1cccc(-n2c(/C=C/c3ccc([N+](=O)[O-])o3)nc3ccccc3c2=O)c1`, the Potency is 5.17 µM (active) and the cell number change is 9.44%.
As for `Cc1ccc(C(=O)N/C(=C\Cl)P(=O)(c2ccccc2)c2ccccc2)cc1`, the “lipid storage change, negative = inhibition” value was -14.3% (inactive) and the cell number change worked out at 0.754%.
In the case of `CCCCCCN=C(C)c1c(O)n(CCCC)c(=O)[nH]c1=O`, the “lipid storage change, negative = inhibition” value was 13.5% (inactive) and the cell number change is 0.489%.
Consider `CCC(C)n1c(O)c(C=NCCN2CCOCC2)c(=O)[nH]c1=S` (stereo not drawn), for which the “lipid storage change, negative = inhibition” value is -7.01% (inactive) and the cell number change was 0.504%.
`c1ccc(C2CC3CC(c4ccco4)N2O3)cc1` (stereo not drawn): the molecule was called inactive and the cell number change was determined as 2.08%.
Turning to `COC(=O)C1=C(c2ccc(-c3ccccc3)c(F)c2)C[C@@H]2CC[C@H]1N2C(=O)NCC1CC1`, the “lipid storage change, negative = inhibition” value is 4.03% (inactive) and the cell number change is -12.8%.
Taken in the same sequence, the figures for `Cc1ccc2c(CN3CC=C(c4ccccc4)CC3)cc(=O)oc2c1C` were 10% (inactive) and 0.524%.
On to `COc1ccc(OC)c(NP(=O)(Oc2ccc(Cl)cc2)Oc2ccc(Cl)cc2)c1`, for which the molecule was called inactive and the cell number change was found to be 16.2%.
With `CN1C2CCC1CC(OC(=O)c1cc(Cl)cc(Cl)c1)C2` (stereo not drawn), the Potency is 23.1 µM (active).
In the case of `CCC1CCCCN1C(=O)Cn1c(=O)oc2ccccc21` (stereo not drawn), the Potency is 1.46 µM (active).
For `O=C1Nc2ccc(Br)cc2C(c2ccccc2)=NC1O` (stereo not drawn), the “lipid storage change, negative = inhibition” value was -3.23% (inactive) and the cell number change came out at 22.1%.
Taken in the same sequence, the figures for `Cc1ccsc1C(=O)C1CCCN(CCO)C1` (stereo not drawn) were 15.5% (inactive) and -5.68%.
With `Cn1c(O)c(C=NC2CCCCC2)c(=O)[nH]c1=S`, the “lipid storage change, negative = inhibition” value was 4.55% (inactive) and the cell number change worked out at 4.27%.
With `CCCCCn1c(=O)c(C(=O)Nc2ncccc2C)c(O)c2ccccc21`, the “lipid storage change, negative = inhibition” value is 20.1% (inactive) and the cell number change worked out at -11.8%.
For the molecule `NC(=O)C1CCN(/C=C2\C(=O)NC(=O)N(Cc3ccco3)C2=O)CC1`, the “lipid storage change, negative = inhibition” value is -3.16% (inactive) and the cell number change was 6.38%.
`COc1ccccc1CNCCc1ccc(F)cc1`: the “lipid storage change, negative = inhibition” value was -8.79% (inactive) and the cell number change is -5.32%.
Take `CN(C)c1ccc(NC(=O)CN2C(=O)CN=C(c3ccccc3)c3cc(Cl)ccc32)cc1`: the “lipid storage change, negative = inhibition” value was -4.46% (inactive) and the cell number change was found to be 4.79%.
The matching figures for `COc1cc(/C=C2\C(=O)NC(=O)N(c3ccc(C)cc3)C2=O)cc(OC)c1O`: -2.05% (inactive) and 15%.
In the case of `O=C1N(c2ccccc2)C(c2cccnc2)N2CCCN12` (stereo not drawn), the “lipid storage change, negative = inhibition” value was -3.46% (inactive) and the cell number change was determined as -11.1%.
Taken in the same sequence, the figures for `CCCCOc1ccc(CC2C(=O)N(C)C(=O)N(C)C2=O)cc1` were 13.1% (inactive) and -19.6%.
As for `CNP1(NC)=NC(C(F)(F)F)=NC(C(F)(F)F)=N1`, the outcome was inactive.
For `CCN(CC)CCN=Cc1c(O)n(CCC2=CCCCC2)c(=O)[nH]c1=O`, the Potency was 23.1 µM (active) and the cell number change was 11.2%.
`COc1cc(C=C2C(=O)NC(=O)NC2=O)cc(OC)c1OC`: the “lipid storage change, negative = inhibition” value is 7.23% (inactive) and the cell number change was 8.46%.
